Consider 108 molecules from PubChem BioAssay AID2642 (Johns Hopkins Ion Channel Center, 2010).

Molecules are shown by their SMILES. Hit rate of the full screen: of about 310,000 compounds, about 3,900 (1.3%) were called active.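 Rule for the calls: active = compounds whose thallium flux B-score, printed positive for inhibition, exceeds three library SD while starting fluorescence stays within three; inactive = the rest.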 Many of the other results were omitted from the sample, so actives are more common in it than they were.

The target of this assay is Potassium voltage-gated channel subfamily KQT member 1 (Homo sapiens) (UniProt P51787). The assay can be described thus: inhibitors of human KCNQ1 channel, primary screen, cell-based, thallium flux, high-throughput (AID 2642).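 Note: channel opened by potassium depolarization with thallium stimulus after 20 min compound exposure.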 Conditions: CHO-K1 KCNQ1, FluxOR thallium flux fluorescence, at 10 µM; hits give high values.
Sequence of Potassium voltage-gated channel subfamily KQT member 1 (Homo sapiens) (P51787 whole entry, looked up): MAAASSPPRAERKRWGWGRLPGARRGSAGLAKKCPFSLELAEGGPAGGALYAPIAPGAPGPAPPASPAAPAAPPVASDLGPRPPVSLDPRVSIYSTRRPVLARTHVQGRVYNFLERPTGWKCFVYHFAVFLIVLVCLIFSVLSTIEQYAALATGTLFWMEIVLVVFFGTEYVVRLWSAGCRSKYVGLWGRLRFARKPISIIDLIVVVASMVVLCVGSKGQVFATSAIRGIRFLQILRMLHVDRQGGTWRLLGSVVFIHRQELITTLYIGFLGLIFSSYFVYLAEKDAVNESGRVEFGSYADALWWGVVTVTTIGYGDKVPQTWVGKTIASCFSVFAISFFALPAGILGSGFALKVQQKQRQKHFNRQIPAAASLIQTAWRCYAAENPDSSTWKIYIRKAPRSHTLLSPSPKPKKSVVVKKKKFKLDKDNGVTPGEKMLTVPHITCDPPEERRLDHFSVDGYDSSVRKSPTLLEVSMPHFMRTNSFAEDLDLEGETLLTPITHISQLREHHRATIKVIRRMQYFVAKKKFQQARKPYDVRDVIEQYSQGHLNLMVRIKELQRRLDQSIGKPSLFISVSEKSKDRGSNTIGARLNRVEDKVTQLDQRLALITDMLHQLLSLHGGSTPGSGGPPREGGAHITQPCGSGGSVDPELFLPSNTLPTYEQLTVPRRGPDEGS
`CC(=O)Nc1ccc(S(=O)(=O)N(C)c2ccc(OCC(=O)OCC(=O)N3CCCCC3)cc2)cc1`: the B-score entry was “inactive”.

On to `Cc1ccc(C)c(N2CCN(C(=O)CCCn3c(=O)c4cccn4c4cccnc43)CC2)c1`, for which the B-score result was “inactive”.

As for `CC(C)NS(=O)(=O)c1ccc(NC(=O)C2CCCCC2)cc1`, the B-score result is “inactive”.

Regarding `CN1CCN(NC(=O)Nc2ccc(Br)cc2)CC1`, the B-score entry was “inactive”.

As for `Cc1nn(C)cc1N1C(=O)c2cccc3c(N)ccc(c23)C1=O`, the B-score is 22 (active).

Take `CC(c1nnc(SCC(=O)Nc2sccc2C#N)n1-c1ccc(Cl)cc1)N(C)C` (stereo not drawn): the B-score entry was “inactive”.

On to `COc1ccccc1NC(=O)C[n+]1ccccc1`, for which the B-score entry was “inactive”.

With `CCOc1ccc(S(=O)(=O)N2CCC(C(=O)OCc3ccc(OC)cc3)CC2)cc1`, the B-score entry was “inactive”.

Take `COc1cccc(CN2CCN(Cc3ccc4cccc(F)c4n3)CC2CCO)c1` (stereo not drawn): the B-score result was “inactive”.

Consider `COCCN1Cc2cccc(C(=O)Nc3ccccc3OC)c2C1=O`, for which the B-score entry was “inactive”.

With `CCC(C)[C@@H](C(=O)N1CCNCC1)n1cc(CCCCN)nn1` (stereo partly drawn), the B-score entry was “inactive”.

In the case of `S=C(NCc1ccc(Cl)cc1)NC12CC3CC(CC(C3)C1)C2`, the B-score was 11 (active).

As for `COc1ccccc1C1CC(=O)n2c(nc(-c3ccccc3)c2-c2ccccc2)S1` (stereo not drawn), the B-score was 7 (active).

For `CCCCn1ccnc1C(=O)c1cccc(S(=O)(=O)N2c3ccccc3CC2C)c1` (stereo not drawn), the B-score is 6 (active).

In the case of `COc1ccc(/C=C2\CCCC3C2=NN(C(=O)c2scnc2C)C3c2ccc(OC)cc2)cc1` (stereo not drawn), the B-score is 8 (active).

Turning to `COc1ccc(N(C)S(=O)(=O)c2ccc3c(c2)CC(C)N3C(=O)C2CC2)c(OC)c1` (stereo not drawn), the B-score result is “inactive”.

For `Cc1ccc(Cl)cc1NC(=O)C1CCCN(c2cnccn2)C1` (stereo not drawn), the B-score entry is “inactive”.

Regarding `c1ccc(-c2nnc(N3CCOCC3)c3ccccc23)cc1`, the B-score entry was “inactive”.

Take `CCOC(=O)c1ccc2c(c1)nc(C)n2CC`: the B-score entry is “inactive”.

In the case of `CCOC(=O)c1c(NC(=O)CCCN2CCOCC2)sc2c1CC(C)(C)OC2`, the B-score entry was “inactive”.

In the case of `Cc1ccc2c(c1)N(CC(=O)NCC1CCCO1)C(=O)CO2` (stereo not drawn), the B-score result was “inactive”.

For `CCc1ccc(-c2cc(C(=O)NCc3ccco3)c3ccccc3n2)s1`, the B-score was 6 (active).

With `O=C(CN1CCCCCC1)NCCN1C(=O)S/C(=C\c2ccccc2Cl)C1=O`, the B-score entry was “inactive”.

For `CCS(=O)(=O)C1=NSC2=NC(=O)/C(=C\c3cc(C)n(-c4cccc(OC)c4)c3C)C(=N)N21`, the B-score was 8 (active).

On to `CC(=O)Oc1c(C(=O)c2nnc(C)o2)c(=O)n(Cc2ccccc2)c2ccccc12`, for which the B-score entry is “inactive”.

Take `COc1ccc(Nc2ncnc3sc(C)cc23)cc1`: the B-score result was “inactive”.

For the molecule `O=C(N/N=C/c1cc2c(cc1Br)OCO2)C1COc2ccccc2O1` (stereo not drawn), the B-score entry was “inactive”.

As to `Cc1cccc(Nc2ccccc2C(=O)NCc2ccco2)c1C`, the B-score is 9 (active).

In the case of `CCCN1CNC(=S)N(CCc2ccccc2)C1`, the B-score result is “inactive”.

In the case of `COc1cc2c3c(c1)/C(=C1/SC(=S)NC1=O)C(=O)N3C(C)(C)C=C2C`, the B-score result was “inactive”.

Turning to `O=C(NCC(F)(F)F)Nc1nnc(C(F)(F)F)s1`, the B-score is 6 (active).

Take `c1ccc2c(NCC3CCCO3)nc(-c3ccncc3)nc2c1` (stereo not drawn): the B-score result was “inactive”.

For the molecule `CC1(C(=O)N/N=C/c2cc3c(cc2Br)OCO3)CC1(Br)Br` (stereo not drawn), the B-score was 9 (active).

As to `Clc1ccc(C2[C@H]3CN(CC4CCCCC4)[C@H](c4ccccc4)C34CC2(c2cccnc2)C4)cn1` (stereo partly drawn), the B-score result was “inactive”.

Take `Cc1ccc(NC(=O)Nc2cccnc2)cc1`: the B-score entry was “inactive”.

As to `COc1ccc(S(=O)(=O)NCC(=O)NCc2cc(=O)n(C)c(=O)n2C)cc1F`, the B-score result was “inactive”.

In the case of `O=C(CC(NCCN1CCOCC1)C(=O)O)Nc1cccc(Cl)c1` (stereo not drawn), the B-score entry is “inactive”.

Consider `Cn1nccc1C(=O)NC1CCCc2c1cnn2-c1ccc(F)cc1F` (stereo not drawn), for which the B-score is 9 (active).

Take `CCN1CCN(CCNC(=O)c2ccc3c(c2)NC(=O)/C(=C\c2ccc(OC)c(OC)c2)S3)CC1`: the B-score entry is “inactive”.

As for `Cc1ccc(OC(=O)c2cncc(Br)c2)c(C)c1`, the B-score result is “inactive”.

On to `Oc1ccccc1C1=NN(c2ccccc2)C(c2ccccc2)C1` (stereo not drawn), for which the B-score is 7 (active).

Consider `O=C1OC(OC(=O)c2ccccc2Br)C(N2CCOCC2)=C1Cl` (stereo not drawn), for which the B-score entry is “inactive”.

As to `CCN(Cc1nc2ccccc2c(=O)[nH]1)Cc1cc(=O)oc2cc(C)c(C)cc12`, the B-score entry is “inactive”.

Regarding `COc1ccc(CNC(=O)/C(C#N)=C/c2cccc(OC)c2OC)cc1`, the B-score result was “inactive”.

Take `Cc1ccc2c(c1)N(CCCC(=O)NCc1cccnc1)C(=O)CO2`: the B-score entry was “inactive”.

As to `O=C(O)CCCn1c(=O)c2cccn2c2ccc(F)cc21`, the B-score entry was “inactive”.

With `CCCCN(C)CCNC(=O)C1CCCN(S(=O)(=O)c2cccc3nsnc23)C1` (stereo not drawn), the B-score result was “inactive”.

For `CCCc1ccc(C(=O)[C@@H]2[C@@H](C(C)=O)N3c4ccc(F)cc4C=C[C@@H]3[C@@]23C(=O)Nc2ccccc23)cc1`, the B-score entry is “inactive”.

With `O=C1NC(=Nc2ccc(Cl)cc2)SC1Cc1cccc(Cl)c1Cl` (stereo not drawn), the B-score result was “inactive”.

For the molecule `CC(=O)N/N=C(\C)c1ccc(Br)cc1Br`, the B-score entry is “inactive”.

As for `CCOC(=O)c1cnc(-n2nc(C)cc2C)nc1NNc1cc(C)nc(-c2ccccc2)n1`, the B-score result was “inactive”.

For `CC1CCCN(C(C(=O)Nc2ccc(C(C)C)cc2)c2ccc3c(c2)OCO3)C1` (stereo not drawn), the B-score is 7 (active).

Consider `C=CCn1c(Cn2nnc3ccccc32)nnc1SCC(=O)N/N=C/c1cc(Br)cc(OC)c1O`, for which the B-score result is “inactive”.

For the molecule `CCCNC(=O)c1ccc(N2CCC3(CC2)CC(c2cccc(Br)c2)=NO3)c(NC(=O)c2ccco2)c1`, the B-score is 6 (active).

In the case of `O=S(=O)(c1ccccc1)c1nc(Cc2ccccc2)oc1N1CCOCC1`, the B-score entry was “inactive”.

With `COc1ccc(NC(=O)c2sc3nc(C)nc(N4CCN(c5ccccn5)CC4)c3c2C)c(OC)c1`, the B-score entry was “inactive”.

As for `COc1ccccc1N1N=C(c2cccs2)CC1c1ccccc1` (stereo not drawn), the B-score entry was “inactive”.

For `CCN(C(=O)COC(=O)c1sccc1C)c1c(N)n(Cc2ccccc2)c(=O)[nH]c1=O`, the B-score result is “inactive”.

`COc1ccc(/C=C(/NC(=O)c2ccc(C)cc2)c2nc3ccccc3[nH]2)cc1OC`: the B-score result was “inactive”.

Take `Cc1cc(C)n2nc(C(=O)OC(C)C(=O)c3cc(C)c(C)cc3C)nc2n1` (stereo not drawn): the B-score entry was “inactive”.

Consider `O=C(COc1ccc(S(=O)(=O)N2CCOCC2)cc1Cl)N1CCOCC1`, for which the B-score entry is “inactive”.

As to `Cc1ccccc1NS(=O)(=O)CCCCC(Cl)(Cl)Cl`, the B-score entry is “inactive”.

With `COc1ccccc1N1CCN(C(=O)c2cc3c(-c4ccc(Cl)cc4)nn(C)c3s2)CC1`, the B-score entry was “inactive”.

Take `CC[C@@]12C(=O)N(c3ccccc3)C(=O)N1[C@H](c1ccc(Br)cc1)[C@@H]1C(=O)N(C(C)(C)C)C(=O)[C@@H]12`: the B-score entry is “inactive”.

Consider `CCC(C)[C@H](NC(=O)N1c2ccccc2NC(=O)[C@@H]1C(C)C)C(=O)N[C@@H](Cc1ccccc1)C(=O)O` (stereo partly drawn), for which the B-score result was “inactive”.

Turning to `O=C(Nc1cccc(F)c1)NC1CCCCCCC1`, the B-score entry is “inactive”.

Take `COc1ccc(C)cc1NC(=O)C(Sc1ccccc1)c1ccccc1` (stereo not drawn): the B-score is 6 (active).

For `COCCN1C2=C(COC(C)(C)C2)C(=S)NC1c1ccccc1` (stereo not drawn), the B-score result is “inactive”.

On to `COc1cnc(-c2ccccn2)nc1Oc1ccc(C(C)(C)C)cc1`, for which the B-score result was “inactive”.

Consider `O=C(Nn1c(-c2ccccc2)nc2ccccc2c1=O)c1ccc([N+](=O)[O-])cc1`, for which the B-score result is “inactive”.

As to `Cc1cc(Cl)ccc1OCCCC(=O)Nc1cccc(-n2cnnn2)c1`, the B-score result was “inactive”.

`FC(F)Oc1ccc(NC(=S)NCc2ccco2)cc1Cl`: the B-score was 7 (active).

Consider `O=C(CCc1ccccc1)Nc1ncc([N+](=O)[O-])s1`, for which the B-score result is “inactive”.

As for `CCOC(=O)N1CCN(C(=O)C2CCN(Cc3ccc(OC)cc3OC)CC2)CC1`, the B-score entry was “inactive”.

Take `Cc1occc(=O)c1OCc1ccc(F)cc1`: the B-score entry is “inactive”.

Regarding `COc1ccc(S(=O)(=O)N2CCOCC2)cc1NC(=O)COc1ccccc1`, the B-score entry is “inactive”.

In the case of `CC(C)(C)NC(=O)CN(Cc1cccs1)C(=O)CNS(=O)(=O)c1ccccc1`, the B-score result is “inactive”.

With `CC(C)(C)c1ccc(SCCc2ccncc2)cc1`, the B-score result is “inactive”.

As to `Cc1ccccc1NC(=O)CSc1ccc2nnc(-c3ccccn3)n2n1`, the B-score result is “inactive”.

As to `COc1ccc(C)cc1NC(=S)Nc1ccccc1SC`, the B-score result is “inactive”.

With `O=C1c2cccc3c([N+](=O)[O-])ccc(c23)C(=O)N1CC1CCCO1` (stereo not drawn), the B-score was 6 (active).

`CCOc1cc(C2C(C(=O)OC(C)C)=C(C)NC3=C2C(=O)CCC3)cc([N+](=O)[O-])c1O` (stereo not drawn): the B-score entry is “inactive”.

On to `COc1ccc(NC(C)=O)cc1NC(=O)CN1CCN(C2c3ccccc3-c3ccccc32)CC1`, for which the B-score result was “inactive”.

`COC(=O)c1ccccc1NC(=S)NC(=O)c1ccccc1F`: the B-score entry was “inactive”.

Turning to `N#Cc1cccc(Nc2c3c(nc4ccccc24)CCCC3)c1`, the B-score entry was “inactive”.

On to `N#C/C(=C/c1ccc(N2CCCCC2)o1)C(=O)NCCc1c[nH]c2ccccc12`, for which the B-score was 7 (active).

Take `COc1ccc(CC(=O)Nc2nc(-c3ccc(F)c(F)c3)cs2)cc1OC`: the B-score is 9 (active).

With `O=C(Nc1ccccc1)Nc1ccccc1C(=O)NCc1ccco1`, the B-score entry is “inactive”.

In the case of `CCc1nc(N2CCN(C(C)=O)CC2)c2c3c(sc2n1)CCCC3`, the B-score result is “inactive”.

Consider `CCn1ccnc1CN(C)C(=O)c1cc(COc2ccc(-n3cncn3)cc2)on1`, for which the B-score result is “inactive”.

As for `CCOC(=O)c1cccc(NC(=O)C2CCCN(S(=O)(=O)c3cnc[nH]3)C2)c1` (stereo not drawn), the B-score result was “inactive”.

For `COc1cccc(-c2cnc(OC(C)(C)C)nc2OC(C)(C)C)c1`, the B-score was 8 (active).

As to `O=S(=O)(Nc1ccccc1Br)c1cccs1`, the B-score result was “inactive”.

In the case of `O=C(NC(=S)Nc1ccccc1C(=O)O)c1ccc(-c2ccc(Br)cc2)o1`, the B-score was 7 (active).

Take `CCCCN(CC)CCNC(=O)CCNC(=O)Cn1ccc2ccccc2c1=O`: the B-score result was “inactive”.

Regarding `Cc1cc(C)cc(OCC(=O)Nc2ccc(S(=O)(=O)Nc3ccccn3)cc2)c1`, the B-score entry was “inactive”.

Regarding `O=[N+]([O-])c1ccc(O)c(/C=N/Nc2ccccc2[N+](=O)[O-])c1`, the B-score is 9 (active).

As for `CCCc1ccc(-c2c(C)sc(NC(=O)c3ccnn3C)c2C#N)cc1`, the B-score result is “inactive”.

In the case of `O=C(O)CCCCCCCCCC[n+]1ccccc1`, the B-score entry was “inactive”.

As for `O=c1onc(-c2c(F)cccc2F)n1-c1ccccc1Cl`, the B-score result was “inactive”.

For `Cc1cccc(NC(=S)Nc2ccc(Br)cc2)c1`, the B-score is 6 (active).

`Cc1cccc(NC(=S)Nc2ccc(Cl)c(Cl)c2)c1`: the B-score was 7 (active).

`COc1ccc(-c2csc3ncnc(N4CCN(S(=O)(=O)c5ccccc5C#N)CC4)c23)cc1`: the B-score result is “inactive”.

Turning to `COc1ccc(S(=O)(=O)N2CCCC2CNC(=O)C(=O)NC2CC2)cc1` (stereo not drawn), the B-score entry is “inactive”.

`COc1ccc(C(=O)NC2CC(C)(C)Cc3c2cnn3-c2ccccc2C)o1` (stereo not drawn): the B-score entry was “inactive”.

With `COc1ccc(-c2oc3ncnc(NCCCO)c3c2-c2ccc(OC)cc2)cc1`, the B-score entry was “inactive”.

As for `Cc1ccc(C)c(NC(CC(=O)c2ccccc2)C(=O)OCC(=O)c2cccs2)c1` (stereo not drawn), the B-score entry was “inactive”.

With `O=C(Nc1nnc(S(=O)(=O)N2CCOCC2)s1)c1cccc(Br)c1`, the B-score entry is “inactive”.
